# Compound activity deposited in PubChem by several laboratories.
# In the library only some 4.8% were active in any assay of this set; here they are far more common.
# Beta apoptosis = inhibitors of cytokine-induced beta cell apoptosis, primary screen, luminescence. 0.8% of 300,000 active. AID 435005, 2010. INS-1E cytokine-induced death, ATP luminescence, 48 h; percent of positive-control rescue, neutral wells zero. protection from apoptosis, % (test concentration not listed);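 active = Every replicate reaches about 75%, or at least half do and their mean reaches it too, limit read from the data; inconclusive = At least half of replicates reach the limit but their mean does not; inactive = Under half of replicates reach the limit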;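 note: 0% = cytokine-treated negative control wells and 100% = positive control rescue; higher means more ATP so stronger rescue from cytokine killing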
# Calb FLC = C. albicans growth inhibition with fluconazole, primary screen, CaCi-2 strain, Alamar Blue fluorescence; growth inhibition, % (test concentration not listed); AID 1979, 2009; 0.57% of 300,000 active; C. albicans CaCi-2 (fluconazole-resistant clinical isolate) + fluconazole, 48 h;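 active = growth inhibition above about 58% in most replicates, limit read from the data, passing the limit was not always enough; inconclusive = exactly half the replicates above a set limit; inactive = most replicates below a set limit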;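 note: all wells also contain fluconazole at 8 µg/ml as a sub-toxic cotreatment; 0% = median of DMSO wells and 100% = median of geldanamycin control wells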
# Mdm2-MdmX inh = inhibitors of human Mdm2-MdmX association, primary screen, cell-based, luminescence, split luciferase, SaOS-2, uHTS; 3% of 330,000 active; inhibition, % at 8 µM; Protein Mdm4 (Homo sapiens) + E3 ubiquitin-protein ligase Mdm2 (Homo sapiens), …; SaOS-2 split-luciferase Mdm2/MdmX complementation; AID 485346, 2010;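 active = inhibition of at least 50% at 8 µM in the primary screen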
# CSC inhib = cancer stem cell viability inhibitors, primary screen, luminescence; inhibition, % at 7.5 µM; 1.1% of 300,000 active; AID 2717, 2010; cancer stem cell-like cells viability; in the data active = inhibition above about 75%; inconclusive = no clear call, values can overlap the other calls; tested in HMLE shEcad cells
# MPTP inh = mitochondrial permeability transition pore inhibitors, primary screen, biochemical, isolated mouse mitochondria, absorbance | Ca2+ swelling absorbance, 30 min | inhibition, % at 10 µM | 1.4% of 360,000 active;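 active = inhibition of 50% or more, scaled per plate between neutral and stimulator controls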;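 note: 0% = DMSO wells given calcium and 100% = 1 mM EGTA wells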
# Rh123 counter = fluorescence retest of MPTP screen hits in isolated mitochondria, single concentration | shares compounds with MPTP inh | membrane potential, Rhodamine 123 fluorescence | inhibition, % at 10 µM | 78% of 5,000 active | AID 624504, 2012; in the data active = inhibition above about 22%;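 note: 0% = DMSO vehicle and 100% = positive control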
# An asterisk follows results filed as active; u = inconclusive; x = not tested or not shown.
SMILES,Beta apoptosis,Calb FLC,Mdm2-MdmX inh,CSC inhib,MPTP inh,Rh123 counter
CCC(C)NC(=O)c1ccc2nc(Cc3ccc(OC)cc3)oc2c1 (stereo not given),x,2.7,13.8,-9.0,0.1,x
O=C(NCCc1ccccc1)c1ccccc1C(=O)NCCc1ccccc1,-3.0,-1.2,-4.8,-4.4,1.8,x
O=C1c2ccccc2-c2cccc(NS(=O)(=O)c3ccc(C(F)(F)F)cc3)c21,-4.9,33.4,47.4,37.7,64.3*,37.7*
Cn1ncc2c(N3CCC(Cc4ccccc4)CC3)ncnc21,19.5,9.7,13.2,67.0,13.1,x
Oc1ccccc1C=NNC(=S)Nc1ccc(F)cc1,x,x,x,x,62.6*,71.4*
COc1ccc(CNC(=O)[C@@H](C)NC(=O)C2CCN(C(=O)[C@@H](N)CCSC)CC2)cc1,-5.4,-0.9,16.6,0.1,-0.1,x
O=C(COc1ccc(-c2ccccc2)cc1)N/N=C/c1ccccc1Br,-7.5,-7.2,-4.8,30.6,10.0,x
CCSc1nsc(NC(=O)Nc2ccc(F)cc2F)n1,x,2.2,-23.6,45.8,71.8*,91.0*
Clc1cccc(Cl)c1/C=C/c1nc2ccccc2[nH]1,12.9,47.8,-171.9,-1.6,95.3*,81.9*
O=C(CSc1nc2c(sc3ccccc32)c(=O)n1CCCN1CCCC1)NCC1CCCO1 (stereo not given),3.5,-11.0,5.5,-3.4,-1.0,x
COc1ccc(-c2c(C(F)(F)F)[nH]n3c(=O)cc(-c4ccccc4)nc23)cc1,-4.4,-0.8,27.6,91.8*,81.9*,41.9*
C=CCC1(CC=C)CCCN1C(=O)c1cc(COc2cncc(Cl)c2)on1,x,-33.6,25.5,11.2,76.9*,96.0*
CCN1CCN(C(=O)Cn2ncc3c([nH]c4ccc(C)cc43)c2=O)CC1,-4.1,-14.6,-14.9,-17.0,-1.5,x
CCCCNC(=S)Nc1ccc(-c2nc3ccc(C)cc3s2)cc1,1.1,u,-243.5,5.2,88.1*,86.5*
COC(=O)c1nn(-c2ccc(OC)cc2)c(=O)cc1O,-4.8,-0.8,-5.0,14.2,-0.2,x
O=C(Nc1cc(Oc2ccc(Cl)cc2)cc([N+](=O)[O-])c1)c1ccco1,4.2,25.5,17.5,62.7,91.4*,73.8*
CC1CCc2c(sc(NC(=O)CSc3ncn[nH]3)c2C#N)C1 (stereo not given),-18.8,1.0,36.3,37.6,51.6*,26.0*
Cc1cc(C(=O)NC2CCCc3c2cnn3-c2ccc(C(C)(C)C)cc2)nn1C (stereo not given),54.1,-21.9,48.0,35.5,88.6*,104.8*
CC(C)(CO)NC(=O)C(Cc1ccccc1)N1C(=O)c2ccccc2C1=O (stereo not given),0.4,4.5,11.9,-5.3,-0.7,x
Cc1c(C(=O)Nc2ccc(Cl)cc2)c2ccccn2c1CCc1ccncc1,12.0,u,-14.2,20.6,85.3*,90.3*
Cc1ncccc1C(=O)N1CCCC(c2cc(C(=O)Nc3ccc(C(C)(C)C)cc3)no2)C1 (stereo not given),x,x,x,x,-0.4,x
O=C(Nc1ccc(Br)cc1)Nc1ccccc1F,7.6,-21.5,-225.7,16.1,80.5*,90.2*
CCCOc1ccc(C(=O)NC(=S)NNC(=O)c2c(-c3ccccc3)noc2C)cc1,17.2,-1.2,32.9,30.8,68.8*,8.5
c1ccc(-c2nc(SCc3nc4ccccc4[nH]3)c3oc4ccccc4c3n2)cc1,1.1,x,27.9,x,50.4*,85.1*
O=C(O)c1ccccc1Nc1cc(Cl)c2nonc2c1[N+](=O)[O-],1.3,26.3,3.9,-10.3,2.1,x
SMILES,Beta apoptosis,Calb FLC,Mdm2-MdmX inh,CSC inhib,MPTP inh,Rh123 counter
CCCc1cc(O)c2c(C)cc(=O)oc2c1,-3.5,17.8,14.0,5.8,82.4*,87.5*
COCCn1c(SCC(=O)Nc2ccc(NC(C)=O)cc2)nc2c([nH]c3ccccc32)c1=O,2.0,x,8.8,-0.2,-0.3,x
N#Cc1c(C(F)(F)F)cc(=O)n2c1[nH]c1ccccc12,19.6,-3.8,31.8,62.8,91.7*,93.6*
O=C(NNc1cc(C(F)(F)F)nc2ccccc12)Nc1cccc(Cl)c1,9.1,-0.9,25.1,0.3,67.2*,70.4*
CC(C)(C)OC(=O)N1Cc2ccccc2C[C@H]1C(=O)NCC(=O)NC1CCCCC1,-5.2,-4.8,4.1,-19.1,-1.4,x
Cc1cc(C)c2c(n1)sc1c(N3CCCCC3)ncnc12,7.8,-2.6,4.8,15.4,-0.2,x
COC(=O)COc1ccc(S(=O)(=O)NCc2ccncc2)cc1,-0.5,-1.5,26.2,6.4,85.1*,86.7*
